# Results reported in PubChem BioAssay (NCI).
# Compounds without any hit were thinned out: in the full panel of roughly 83,000, 20% have a hit.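 Assay: single dose, 48 h. Readout: percent growth (0 = no net growth; negative = cell death). Active: <10.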 Values without a mark were called inactive. Calls of active or inactive are those of the source.
# Tested on: IGROV1 ovarian
# Experiment: NCI-60 one-dose screen, 48 h (100 = growth as untreated, 0 = no growth, -100 = all killed)
# Settings: 10 µM
row,SMILES,growth
1,Brc1ccc2c(c1)-c1ccccc1C1=NCCN12,27.1%
2,CC(C)N(CCOc1cccc(-c2nc3sccn3c2-c2ccnc(S(C)(=O)=O)n2)c1)C(C)C,94.7%
3,Cc1ccc(/C=C/C(=O)C(=O)/C=C/c2ccc(C)cc2)cc1,94.4%
4,O=C(Nc1cc(Cl)cc2c1-c1ccc(Cl)cc1C2O)C(Cl)Cl (centres undefined),73.2%
5,COc1cc(Cc2cc(-c3ccccc3)n[nH]c2=O)cc(OC)c1OC,63.3%
6,Cc1cc(C(C#N)c2ccc(Cl)cc2)c(Cl)cc1NC(=O)c1cc(I)cc(I)c1O (centres undefined),51.7%
7,C/C=C/C1=CN2C(=O)c3cc(OC4OC(C)C(NC)C(C)(O)C4O)c(C)c(O)c3N=C[C@@H]2C1 (some centres undefined),-22.7% (active)
8,CNC(=O)c1c(I)c(NC(C)=O)c(I)c(C(=O)O)c1I,115%
9,COc1ccc(Nc2cnc3cc(NS(=O)(=O)c4ccc(C)cc4)ccc3n2)cc1,65.5%
10,COc1cc(-c2nn(-c3ccc(NC(=O)NCCCNC(=O)c4ccccc4)cc3)cc2-c2ccncc2)ccc1Cl,38.1%
11,OCC1OC(n2ccc3c(NO)ncnc32)C(O)C1O (centres undefined),-32.1% (active)
12,C[C@]12CC[C@@H]3c4ccc(OS(=O)(=O)O)cc4CC[C@H]3[C@@H]1CC[C@@H]2NS(=O)(=O)c1ccc(-c2ccccc2)cc1,70.4%
13,CCN1CCN(CCC(=O)Nc2cccc(-n3cc(-c4ccncc4)c(-c4ccc(Cl)c(OC)c4)n3)c2)CC1,47.2%
14,COc1ccc(-c2nnc(SCC(=O)Nc3ccc(C(=O)/C=C/c4ccccc4)cc3)n2-c2ccccc2)cc1OC,87.4%
